PLCb3 inh = inhibitors of human phospholipase C beta3; Purified PLC-beta3, fluorogenic substrate, fluorescence; inhibition, % at 12.2 µM; 370,000 tested, 0.18% active; Q01970; in the data active = inhibition above about 11%;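 note: 0% = median of compound wells on plate and 100% = full blocker control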
ADAM17 inh = inhibits human ADAM17; recombinant ADAM17, EDANS/DABCYL FRET peptide cleavage; inhibition, % at 6.95 µM; AID 720648; 370,000 tested, 0.83% active;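 active = inhibition above the mean of compounds lying between control limits plus 3 SD, set per campaign, cut at about 8.5% in these data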;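 note: 0% = DMSO-only wells as the low control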
ADAM10 inh = inhibitors of human ADAM10. O14672. recombinant ADAM10, EDANS/DABCYL FRET peptide cleavage, 3 h. inhibition, % at 7 µM. 370,000 tested, 0.62% active. AID 720582;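 active = inhibition above a per-campaign cutoff equal to the mean of compounds falling between control-based bounds plus 3 SD, cut at about 20% in these data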;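 note: 0% = DMSO wells while the 100% control is not disclosed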
PLCg1 inh = inhibitors of human phospholipase C gamma1 | purified PLC-gamma1, fluorogenic substrate, fluorescence | inhibition, % at 12.2 µM | 370,000 tested, 0.84% active | AID 720700; in the data active = inhibition above about 9.5%
sPLA2-III inh = Inhibits HGIII-sPLA2 liposome hydrolysis, primary screen; inhibition, % at 12.2 µM; 370,000 tested, 0.56% active; Q9NZ20; QFRET BODIPY PC-A2 liposome hydrolysis, fluorescence;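 active = inhibition above mean plus 3 SD of compounds lying within the high and low control bounds, cut at about 19% in these data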;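 note: 0% = median of test compound wells and 100% = no enzyme DMSO wells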
KLK7 zymogen act = activators of human kallikrein-7 zymogen; P49862; purified proKLK7, EDANS-DABCYL substrate fluorescence; 100% is mature enzyme control, 0% vehicle; activation, % at 7 µM; 370,000 tested, 0.9% active;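 active = activation above the mean of all tested compounds plus 3 SD, computed per campaign excluding outliers beyond control limits, cut at about 13% in these data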
ADAM10 ctr = counter-screen for ADAM17 exosite inhibitors: inhibitors of human ADAM10 | recombinant ADAM10, EDANS/DABCYL FRET peptide cleavage, 3 h | inhibition, % at 6.95 µM | AID 743256 | shares compounds with ADAM17 inh | 2,900 tested, 47% active;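 active = mean inhibition over the triplicate runs exceeds the activity threshold set in the earlier primary screen, cut at about 20% in these data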;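 note: 0% = DMSO wells and 100% = marimastat wells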
ADAM17 confirm = human ADAM17 inhibition, confirmation | shares compounds with ADAM17 inh | recombinant ADAM17, EDANS/DABCYL QFRET peptide cleavage | inhibition, % at 6.95 µM | 2,900 tested, 65% active | AID 743257;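 active = mean inhibition across replicates above the hit cutoff set in the primary screen, cut at about 8.5% in these data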;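 note: 0% = DMSO wells and 100% = marimastat wells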
The depositor's hits bear a star; . = no result given. Compounds with a hit are over-represented: about 3.4% of the library has one in this group of screens.

SMILES | PLCb3 inh | ADAM17 inh | ADAM10 inh | PLCg1 inh | sPLA2-III inh | KLK7 zymogen act | ADAM10 ctr | ADAM17 confirm
Cc1ccc(-n2nc3c(=O)n(CCCC(=O)NCCc4ccccc4)nc(C)c3c2C)cc1 | 6 | -4 | -19 | 7 | 12 | 0 | . | .
Cc1cccc(C(=O)OCC(=O)NCCNC(=O)COC(=O)c2cccc(C)c2C)c1C | -8 | -3 | -9 | 3 | 3 | 0 | . | .
CCOc1ccc(-c2[nH]ncc2-c2ccc(Cl)cc2)c(O)c1 | -2 | 9.9* | 15 | 0 | -61 | 0 | 12 | 12*
COc1ccc(C2CC(c3ccccc3)=NN2C(=O)CN2N=NC3C(=O)N(c4cccc(F)c4)C(=O)C32)cc1 (stereo unspecified) | -8 | 14* | 13 | -6 | -13 | -2 | 9 | 4
COc1ccc(C2=NS(=O)(=O)N(C)C(C(=O)NC3CCCC3)=C2)cc1OC | -28 | 3 | -8 | -20 | 0 | 0 | . | .
CC(=O)N1CCN(c2ccc(N3CCN(Cc4ccccc4)[C@@H](C)C3)c(C)c2)[C@H](C)C1 | -5 | -6 | -17 | -2 | 12 | 2 | . | .
CN(C)c1nc2c(c(=O)[nH]c(=O)n2C)n1CCCc1ccccc1 | -7 | -2 | 1 | 1 | 15 | -1 | . | .
COC(=O)c1ccc(C2/C(=C(/O)c3ccc(OC)cc3)C(=O)C(=O)N2CC2CCCO2)cc1 (stereo unspecified) | 4 | -4 | -4 | 0 | 3 | 0 | . | .
O=C(CN1CCN(CC(=O)c2ccccc2)CC1)c1ccccc1 | -15 | -6 | -30 | -8 | 14 | 0 | . | .
O=C(/C=C/c1ccccc1O)c1ccc(Cl)cc1 | 0 | 10.0* | 19 | 0 | -12 | 0 | 14 | 9.4*
COC(=O)CN=C1OC(=O)N2C(=O)C3=C4[C@@H](C[C@H]5C(=O)N(c6ccccc6)C(=O)[C@H]5[C@H]4[C@@]12Cc1ccccc1)[C@H]1C(=O)N(c2ccccc2)C(=O)[C@H]1[C@H]3C | -17 | 9.8* | 14 | -5 | -20 | 0 | 11 | 6
NS(=O)(=O)c1cccc(NC(=O)COC(=O)CC2Sc3ccccc3NC2=O)c1 (stereo unspecified) | 4 | 6 | 2 | 4 | -8 | 0 | . | .
CCN(CC(=O)N1CCOCC1)S(=O)(=O)c1ccc(Cl)cc1 | 0 | -2 | 0 | 2 | 5 | 1 | . | .
Cc1ccc(CN2C(=O)[C@H]3Cc4c([nH]c5ccccc45)C(C)(C)N3C2=O)cc1 | -6 | 12* | 18 | -4 | -22 | 2 | 18 | 12*
CCOc1cccc(OCCOc2ccc(C(=O)c3ccccc3)cc2)c1 | -1 | 10* | 10 | 1 | -4 | 0 | 20 | 14*
Cc1c(C(=O)N(Cc2ccc(N(C)C)cc2)CC2CCCO2)oc2ccccc12 (stereo unspecified) | 1 | 10.0* | 11 | 7 | 16 | 0 | -6 | 1
C[C@H](CO)N1C[C@H](C)[C@@H](CN(C)S(=O)(=O)c2ccc(F)cc2)Oc2c(NC(=O)c3ccncc3)cccc2C1=O | 0 | 10* | 12 | 3 | 0 | -1 | 1 | 4
CC(=O)Nc1ccc(S(=O)(=O)NCCSCc2cccc(Cl)c2)cc1 | 2 | 8.9* | 15 | 7 | -30 | 0 | 6 | 5
O=C1c2cccc(OCC(=O)N3CCCc4ccccc43)c2CCN1Cc1ccc(Br)cc1 | -1 | 9.7* | 17 | 4 | -16 | 0 | 10 | 12*
Cc1ccc(CNC(=O)C2COc3ccccc3O2)cc1 (stereo unspecified) | 4 | 2 | 4 | 5 | 8 | 0 | . | .
CCOC(=O)C1=C(O)/C(=C/c2ccc(-c3ccccc3C(=O)O)o2)SC1=Nc1ccc(OC)cc1 | -32 | 9.5* | 11 | -27 | 1 | 0 | 9 | 8.8*
COc1cccc(CN2C(=O)[C@@H]3Cc4c([nH]c5ccccc45)C(C)(C)N3C2=O)c1 | -1 | 8.7* | 15 | 5 | -15 | 0 | 19 | 14*
COC(=O)c1ccc(Oc2ccc(C(F)(F)F)cn2)cc1 | 0 | 2 | -4 | 1 | 5 | 0 | . | .
O=C(c1ccccc1)c1ccc(OCC(O)CNCc2ccc(F)cc2)cc1 (stereo unspecified) | 0 | 10* | 4 | 9 | -8 | 1 | 3 | 3
